Active and inactive are the calls of the source. Unless noted, no rule for the calls is given here.
Legend:
[1] = HepG2 liver cancer cell viability effects, profiling panel, resazurin fluorescence, 24 h, PK04 Diversity Set (AID 1172); conditions: higher = more signal; also: test concentration not given here
[2] = basal S. cerevisiae growth modulation, no modifier, primary screen, OD600, strain BY4716, 24 h, basal condition (AID 1173); conditions: OD600, 24 h, higher = more signal, called active from +8 up or from −8 down
[3] = MM1S myeloma cell viability, profiling panel, resazurin fluorescence, basal, 24 h, PK04 Diversity Set (AID 1174); conditions: higher = more signal, called active from +8 up or from −8 down;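 also: MM1S multiple myeloma cell line; test concentration not given here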
[4] = molecular target: Dihydroorotate dehydrogenase (quinone), mitochondrial (Plasmodium falciparum (isolate 3D7)) (UniProt Q08210); assay: PfDHODH enzyme inhibitors, primary screen, biochemical, C-terminal His tag, absorbance 600 nm (AID 1175); conditions: DCIP absorbance 600 nm, higher = more signal, called active from +8 up or from −8 down;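 also: recombinant parasite enzyme with a five histidine tag at its C terminus; test concentration not given here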
[5] = P. aeruginosa biofilm formation inhibitors, primary screen, strain PAO1, LB-PBS medium, absorbance 600 nm (AID 1176); also: test concentration not given here; conditions: P. aeruginosa PAO1 growth/biofilm, A600, 12 h; higher = more signal
[6] = S. cerevisiae RM11-1a growth modifiers, primary screen, strain RM11-1a, OD600, basal, 24 h (AID 1177); conditions: OD600, 24 h, higher = more signal, called active from +8 up or from −8 down;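 also: cultures grown under basal conditions with no added stressor; test concentration not given here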
[7] = E. coli acrAB mutant growth effects, primary screen, E. coli filamentation inducers, strain DRC39, OD650, 24 h (AID 1178); conditions: higher = more signal, called active from +8 up or from −8 down;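 also: growth measured as culture turbidity by optical density at 650 nm; test concentration not given here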
[8] = E. coli acrAB mutant growth effects, primary screen, E. coli filamentation inducers, strain DRC39, OD650, 48 h (AID 1179);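 also: screen aims at cell division blockers that make cells filament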; conditions: E. coli DRC39 delta-acrAB growth, higher = more signal, called active from +8 up or from −8 down
[9] = RPMI8226 myeloma cell viability, profiling panel, resazurin fluorescence, basal, 24 h, PK04 Diversity Set (AID 1180); conditions: higher = more signal;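 also: RPMI8826 multiple myeloma cell line at 5000 cells per well; test concentration not given here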
[10] = molecular target: E3 ubiquitin-protein ligase XIAP (Homo sapiens) (UniProt P98170); assay: XIAP binders, primary screen, biophysical, small-molecule microarray, fluorescence 635 nm (AID 1181); conditions: small-molecule microarray binding, higher = more signal;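 also: score merges 667 nm emission and signal to noise over triplicate slides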
Sequence of E3 ubiquitin-protein ligase XIAP (Homo sapiens) (P98170 whole entry, looked up): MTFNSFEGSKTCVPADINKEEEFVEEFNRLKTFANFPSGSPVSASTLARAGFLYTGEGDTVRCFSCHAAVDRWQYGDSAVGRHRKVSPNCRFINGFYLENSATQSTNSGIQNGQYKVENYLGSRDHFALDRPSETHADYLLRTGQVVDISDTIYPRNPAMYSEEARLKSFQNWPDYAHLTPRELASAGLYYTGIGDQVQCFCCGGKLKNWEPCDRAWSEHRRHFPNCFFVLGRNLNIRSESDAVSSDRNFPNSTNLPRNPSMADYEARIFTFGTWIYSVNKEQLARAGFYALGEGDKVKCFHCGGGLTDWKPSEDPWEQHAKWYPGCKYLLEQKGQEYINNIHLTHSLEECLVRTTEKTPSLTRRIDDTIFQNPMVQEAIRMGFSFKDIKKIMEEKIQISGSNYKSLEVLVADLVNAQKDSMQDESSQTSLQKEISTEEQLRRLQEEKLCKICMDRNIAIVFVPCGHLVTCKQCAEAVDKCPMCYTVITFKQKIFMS

Sequence of Dihydroorotate dehydrogenase (quinone), mitochondrial (Plasmodium falciparum (isolate 3D7)) (Q08210 whole entry, looked up): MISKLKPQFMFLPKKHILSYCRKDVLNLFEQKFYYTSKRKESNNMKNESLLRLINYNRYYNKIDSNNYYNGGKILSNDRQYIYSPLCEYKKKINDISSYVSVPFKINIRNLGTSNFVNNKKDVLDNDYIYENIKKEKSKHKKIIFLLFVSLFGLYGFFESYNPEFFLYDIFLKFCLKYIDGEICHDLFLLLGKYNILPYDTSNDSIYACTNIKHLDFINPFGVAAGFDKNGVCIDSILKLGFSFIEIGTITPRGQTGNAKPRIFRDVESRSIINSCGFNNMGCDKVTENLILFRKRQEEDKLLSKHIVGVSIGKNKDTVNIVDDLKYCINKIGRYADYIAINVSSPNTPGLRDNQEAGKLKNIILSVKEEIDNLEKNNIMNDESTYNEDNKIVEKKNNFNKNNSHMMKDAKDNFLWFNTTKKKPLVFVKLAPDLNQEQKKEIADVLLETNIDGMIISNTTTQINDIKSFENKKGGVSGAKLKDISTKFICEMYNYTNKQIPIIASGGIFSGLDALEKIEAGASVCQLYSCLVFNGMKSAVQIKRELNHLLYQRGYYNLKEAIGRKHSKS

Compound | z-score [1] | z-score [2] | z-score [3] | composite z-score [4] | z-score [5] | z-score [6] | z-score [7] | z-score [8] | z-score [9] | composite z-score [10]
CC(=O)NCCCC[C@@H]1NC(=O)[C@@H]2C[C@H](C(=O)NCCCCCN)[C@H](c3cccc(OCCO)c3)N2C1=O | 0.619 | -0.659 (inactive) | 0.427 (inactive) | -0.585 (inactive) | 0.392 (inactive) | -1.42 (inactive) | 1.03 (inactive) | 1.9 (inactive) | 0.0926 | 0.087
CCC#CCN(Cc1ccccc1Br)[C@H](/C=C/C1CC1)[C@@H](O)Cc1ccccc1 | 2.23 | -3.06 (inactive) | 1.93 (inactive) | -0.769 (inactive) | 0.686 (inactive) | -2.7 (inactive) | 1.96 (inactive) | 0.706 (inactive) | 0.329 | -0.144
C=CCC(OC(C)=O)[C@@H]1[C@@H](N(Cc2cccc3ccccc23)C(=O)Cc2ccc(OC)cc2)c2cc(OCCCO)ccc2N1C(=O)c1ccc(-c2ccccc2)cc1 (stereo not given in full) | -0.433 | 0.376 (inactive) | 0.551 (inactive) | -0.547 (inactive) | -0.121 (inactive) | -0.352 (inactive) | 0.144 (inactive) | -0.165 (inactive) | 0.0598 | -0.224
COC(=O)[C@@]1(Cc2ccc(F)cc2)[C@H]2c3cc(C(=O)N(C)C)n(CCc4ccc(OC)c(Br)c4)c3C[C@H]2CN1C(=O)c1ccccc1 | -1.73 | 0.233 (inactive) | -8.44 (active) | -3.85 (inactive) | 2.7 (inactive) | 0.399 (inactive) | -0.893 (inactive) | -1.49 (inactive) | -5.69 | -0.337
CC(C)NC(=O)[C@@]1(c2ccc([N+](=O)[O-])cc2)CC(=O)N(C2CCCCC2)[C@@H]1c1ccc(CO)cc1 | 1.2 | 0.178 (inactive) | 1.16 (inactive) | 1 (inactive) | -0.0249 (inactive) | 0.852 (inactive) | 0.389 (inactive) | 1.29 (inactive) | 0.367 | 0.112
CS(=O)(=O)CCOC(=O)C1=CC(CCCO)=CC(c2ccc(CN3CCCC3)cc2)N(Cc2sc3ccccc3c2Cl)C=C1C(=O)OCCS(C)(=O)=O (stereo not given) | -0.518 | -2.76 (inactive) | -0.0646 (inactive) | -0.449 (inactive) | -0.259 (inactive) | 0.34 (inactive) | 0.285 (inactive) | 0.309 (inactive) | -0.0127 | -0.247
CN(C)C(=O)[C@@]1(Cc2ccccc2)N=C(c2ccc(OCCCO)cc2)O[C@H]1c1ccccc1 | 1.6 | -1.92 (inactive) | 0.857 (inactive) | -0.177 (inactive) | -0.345 (inactive) | 0.319 (inactive) | 0.0862 (inactive) | -0.146 (inactive) | 1.16 | -0.205
CC1CC/C=C\[C@H]2OC34C=CCN(C(C)(C)C)C(=O)[C@H]3N(CCCCCO)C(=O)[C@@H]4C2C(=O)O1 (stereo not given in full) | -0.643 | 0.349 (inactive) | 0.285 (inactive) | 0.797 (inactive) | 0.121 (inactive) | -0.202 (inactive) | 0.338 (inactive) | 0.338 (inactive) | 0.0992 | -0.102
COc1ccc([C@H]2OC[C@@H]3C[C@H](Cc4ccccc4)C(=O)N32)cc1 | -0.195 | -3.69 (inactive) | 0.229 (inactive) | -0.0327 (inactive) | -0.145 (inactive) | 0.248 (inactive) | -0.278 (inactive) | -0.818 (inactive) | -0.627 | -0.152
CCOC(=O)C[C@H]1[C@H](OC(=O)c2ccc(C(=O)c3ccccc3)cc2)[C@@H](NC(=O)CC(C)C)c2cc(OCCCO)ccc2N1C(=O)c1ccccc1 | -0.358 | 0.325 (inactive) | 0.0303 (inactive) | -0.235 (inactive) | 0.714 (inactive) | -0.0649 (inactive) | -0.794 (inactive) | -0.717 (inactive) | -0.281 | -0.0773
CC(c1ccccc1)C(O)C1C=CC2C(=O)N(C)C(=O)C2N1Nc1ccccc1 (stereo not given) | -0.705 | -0.0181 (inactive) | -1.27 (inactive) | -0.475 (inactive) | 0.944 (inactive) | -0.0455 (inactive) | -1.12 (inactive) | -0.374 (inactive) | -1.1 | -0.0654
CCCC=C(CCC)[C@@H](NS(=O)(=O)CC12CCC(CC1=O)C2(C)C)c1ccc(C(=O)OC)cc1 (stereo not given in full) | 0.602 | 0.484 (inactive) | 0.16 (inactive) | -0.929 (inactive) | 0.756 (inactive) | -0.721 (inactive) | 0.0384 (inactive) | -0.572 (inactive) | -0.123 | -0.102
C=CCNC(=O)[C@H]1[C@@H]2C(=O)O[C@@H](c3ccccc3)[C@@H](c3ccccc3)N2[C@@H](c2ccccc2OCCO)[C@]12C(=O)N(C(=O)OCCOC)c1ccc(C#CC3(O)CCCCCC3)cc12 | -0.536 | -0.0911 (inactive) | -3.39 (inactive) | -1.12 (inactive) | 2.42 (inactive) | 0.0382 (inactive) | 0.0979 (inactive) | 0.975 (inactive) | -4.17 | -0.259
CC[C@@H]1O[Si](C(C)C)(C(C)C)c2c1cc(-c1cc(C)c(OC)c(C)c1)nc2-c1ccc(Oc2ccccc2)cc1 | 1.41 | -0.122 (inactive) | 0.722 (inactive) | -0.148 (inactive) | -0.783 (inactive) | -0.0894 (inactive) | 0.48 (inactive) | 0.424 (inactive) | 0.51 | 0.113
CCCC[C@@H](O)C1=C(COC)C[C@H]2C(=O)N(C)C(=O)[C@H]2[C@H]1CO | 0.798 | -3.7 (inactive) | -0.264 (inactive) | -1.43 (inactive) | 1.04 (inactive) | -2.16 (inactive) | 2.43 (inactive) | 0.964 (inactive) | 1.3 | -0.109
COc1ccc([Si](C)(C)[C@H]2[C@H](CC(=O)N(CCO)Cc3ccccc3)O[C@@]3(C(=O)N(C)c4c(Br)cc(C)cc43)[C@@H]2C)cc1 | -1.86 | -2.5 (inactive) | -2.84 (inactive) | -0.474 (inactive) | 1.94 (inactive) | 0.257 (inactive) | 1.32 (inactive) | 0.677 (inactive) | -5.31 | 0.868
CC(C)C(CO)N1C(=O)[C@@H]2[C@H]3C(=O)OCC=C[C@H]3OC23C=CCN(c2ccc(Cl)cc2)C(=O)[C@@H]13 (stereo not given in full) | -0.0883 | 0.646 (inactive) | 0.679 (inactive) | 1.13 (inactive) | -1.13 (inactive) | 1.48 (inactive) | 0.969 (inactive) | 0.646 (inactive) | 1.08 | -0.21
C=C[C@@H](OC)[C@H](OC(=O)Nc1ccc(OC)cc1)c1ccc(O)c(F)c1 | -0.902 | -6.91 (inactive) | -0.967 (inactive) | -1.1 (inactive) | 0.741 (inactive) | -0.175 (inactive) | 0.146 (inactive) | -0.355 (inactive) | -0.877 | 0.252
C=CCNC(=O)[C@@H]1[C@H]2C(=O)O[C@H](c3ccccc3)[C@H](c3ccccc3)N2[C@H](c2ccccc2OCCO)[C@@]12C(=O)Nc1ccc(C#CCCO)cc12 | 0.282 | 0.634 (inactive) | 0.373 (inactive) | 1.22 (inactive) | 4.62 (inactive) | 1.96 (inactive) | -1.09 (inactive) | -2.17 (inactive) | -0.315 | 0.0461
COc1ccc([Si](C)(C)[C@@H]2[C@@H](CC(=O)N3Cc4ccccc4C[C@H]3CO)O[C@]3(C(=O)N(Cc4ccc(N5C(=O)c6cccc7cccc5c67)cc4)c4ccccc43)[C@H]2C)cc1 | -0.542 | -0.551 (inactive) | -0.717 (inactive) | -2.41 (inactive) | 1 (inactive) | 1.15 (inactive) | 0.384 (inactive) | 0.403 (inactive) | -0.221 | -0.0773
Cc1ccc(S[C@]2(C(=O)NCC(F)(F)F)CC(=O)N(Cc3cc(C(F)(F)F)cc(C(F)(F)F)c3)[C@@H]2c2ccc(CO)cc2I)cc1 | 1.02 | -3.16 (inactive) | -1.99 (inactive) | -0.845 (inactive) | -0.522 (inactive) | -0.974 (inactive) | -0.301 (inactive) | -0.0582 (inactive) | -2.03 | -0.325
N#Cc1ccc(NN2C(C(O)c3ccc(Br)cc3)C=CC3C(=O)N(c4ccccc4)C(=O)C32)cc1 (stereo not given) | -1.3 | -3.42 (inactive) | -0.299 (inactive) | -1.03 (inactive) | 0.819 (inactive) | -1.85 (inactive) | 0.527 (inactive) | 0.656 (inactive) | -0.0706 | 0.179
COCC(=C=CC[C@H](O)c1ccc(CO)o1)CCO | -0.116 | -1.63 (inactive) | -0.0463 (inactive) | -2.35 (inactive) | -0.165 (inactive) | 0.256 (inactive) | -0.401 (inactive) | -0.524 (inactive) | 0.036 | 0.536
[N-]=[N+]=Nc1ccccc1[C@H]1OC(c2ccc(OCCCO)cc2)=N[C@@]1(Cc1ccccc1)C(=O)NCCN1CCOCC1 | -0.564 | -2.44 (inactive) | -1.5 (inactive) | 0.73 (inactive) | 0.314 (inactive) | 0.964 (inactive) | 2.03 (inactive) | 0.627 (inactive) | -1.74 | 0.643
